For 66 compounds, inhibition results are on record in PubChem BioAssay AID1626 (SRMLSC, 2009).

About 2,000 (0.91%) of roughly 220,000 compounds were called active. Roughly 2% stayed inconclusive and do not appear here. A selection follows. Measured potencies and affinities stand elsewhere. Values without a mark were called inactive. No stated cut-off is given here; in the data, inconclusive means inhibition above about 80% without an active follow-up result; inactive means below that; test concentration not stated here.

This experiment can be described thus: M. tuberculosis H37Rv growth inhibitors, H37Rv strain (AID 1626).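 Further: bacteria incubated seven days before Alamar blue readout; 0% = bacteria only wells and 100% = bacteria with antibiotic wells.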 The note with it: active compounds read high, concentration not given here.
For `CCN(CC)S(=O)(=O)c1ccc(N2CCCC2)c(NC(=O)CC(C)(C)C)c1`, the inhibition was -7.98%.

As to `O=C(Nc1cc(Sc2ccccn2)cc([N+](=O)[O-])c1)c1ccc(Cl)cc1`, the inhibition is 7.55%.

Regarding `COC(=O)c1cc(OC)c(OC)cc1NC(=S)Nc1cc(Cl)ccc1OC`, the inhibition was -12%.

In the case of `Nc1ccc(Nc2nc(-c3cc4ccccc4oc3=O)cs2)cc1`, the inhibition was -8.26%.

With `O=C(Nc1nc(-c2cc3ccccc3oc2=O)cs1)c1ccco1`, the inhibition is -2.76%.

`CC1=C(C(=O)Nc2ccccc2)C2(CCCCC2)C(C#N)=C(S)N1`: the inhibition was -2.79%.

For `Cc1ccc(S(=O)(=O)N(C)C)cc1NC(=O)COC(=O)CCC(=O)c1cccs1`, the inhibition was 0.54%.

For the compound `COc1ccc2c(c1)c(C(=O)CN1CCN(C(=O)c3ccco3)CC1)c(C)n2C`, the inhibition was 3.66%.

Consider `COc1ccc(C(CC(=O)c2ccc(C)cc2)Nc2ccc([N+](=O)[O-])cc2)cc1` (stereo unspecified), for which the inhibition was 13.5%.

Regarding `Cc1ccc(NCC(=O)c2ccc([N+](=O)[O-])cc2)cc1`, the inhibition was 6.43%.

In the case of `CC1(C)CC(=O)c2sc(N3CCCCC3)nc2C1`, the inhibition was 1.75%.

As to `Fc1ccc(-c2nnn3c2nc(NCc2ccccc2)c2ccccc23)cc1`, the inhibition was -3.18%.

For the compound `COc1ccc(COC(=O)Nc2cc3c(C(F)(F)F)nn(C)c3s2)cc1`, the inhibition is 0.73%.

Regarding `Cn1nc(C(F)(F)F)c2cc(NC(=O)OCc3ccc(F)cc3)sc21`, the inhibition was -0.24%.

Take `COc1ccc(CNC(=O)COC(=O)/C=C/c2ccc(Cl)cc2)cc1`: the inhibition is 2.04%.

With `COc1ccc(-c2nc(N)n(C(=O)c3ccccc3)n2)cc1`, the inhibition is 6.59%.

On to `O=C(NC1CCCCCC1)c1ccc(=O)n(Cc2ccccc2)n1`, for which the inhibition was -0.36%.

`CC(C)COC(=O)c1ccccc1C(=O)OCC(C)C`: the inhibition is -10%.

Take `COC(=O)c1ccc2c(c1O)C(=O)c1ccccc1C2=O`: the inhibition is 1.91%.

Take `CCOC(=O)c1c(C)oc2c1c(CN1CCN(CCO)CC1)c(O)c1ccccc12`: the inhibition was 3.65%.

`O=C(CN1CC=C(c2ccccc2)CC1)NC(=O)NCc1ccco1`: the inhibition is -3.79%.

In the case of `COc1ccc(-c2cc3ccccc3n2CC(O)CN2CCCCC2)cc1` (stereo unspecified), the inhibition is 3%.

With `Cc1ccc(OCC(O)Cn2c3ccccc3c3ccccc32)cc1` (stereo unspecified), the inhibition was 72.7%.

With `O=C(c1ccco1)N1CCN(CC(O)Cn2c3ccccc3c3ccccc32)CC1` (stereo unspecified), the inhibition is 1.44%.

Regarding `OC(CN1CCN(c2ccccc2)CC1)Cn1c2ccccc2c2ccccc21` (stereo unspecified), the inhibition is 11.9%.

As to `Cc1ccc(OCC(O)CN2CCN(CC(O)COc3ccc(C)cc3)CC2)cc1` (stereo unspecified), the inhibition was 2.23%.

As to `CCOc1ccc(CN2CCN(C(=O)c3ccccc3)CC2)cc1`, the inhibition was 0.42%.

With `OC(COc1ccccc1)Cn1c2ccccc2c2ccccc21` (stereo unspecified), the inhibition was 41.6%.

In the case of `COc1ccc(-c2cc3ccccc3n2CC(O)CN2CCN(CCO)CC2)cc1` (stereo unspecified), the inhibition was 4.8%.

Take `O=C(N/N=C/c1c(Cl)cccc1Cl)c1ccccc1F`: the inhibition is 65.5%.

In the case of `O=C(CNc1ccccc1)NN=C1CCCC1`, the inhibition is -7.1%.

As for `COc1cccc(CNC(=O)CCC2CCCN(C(=O)c3cscn3)C2)c1` (stereo unspecified), the inhibition was -1.29%.

On to `CCOC(=O)N1CCN(C(=O)Nc2ccc(NC(=O)N3CCN(C(=O)OCC)CC3)cc2)CC1`, for which the inhibition is -0.49%.

Consider `COc1ccccc1/C=C/C(=O)N1CCOCC1`, for which the inhibition is -12.7%.

With `O=C(NCCCN1CCOCC1)/C(=C/c1ccc(F)cc1)NC(=O)c1ccccc1`, the inhibition was -5.09%.

On to `CC1(C)NC(=O)N(CC(=O)Nc2cc(S(=O)(=O)N3CCOCC3)ccc2N2CCOCC2)C1=O`, for which the inhibition is 0.65%.

On to `C=CCNC(=O)NC(=O)COC(=O)[C@H](C)NS(=O)(=O)c1c(C)c(C)cc(C)c1C`, for which the inhibition was 0.16%.

As to `COC(=O)c1ccc(Cn2cnc3c(cnn3-c3ccc(C)c(C)c3)c2=O)o1`, the inhibition was -9.12%.

As to `COc1ccc2c(c1)CCCN2C(N)=O`, the inhibition is -8.08%.

On to `C=CCn1c(SCC(=O)c2ccc(O)c(O)c2)nnc1-c1ccccc1OC`, for which the inhibition was -2%.

As for `C=CCn1c(SCc2csc(-c3ccc(Cl)cc3)n2)nnc1-c1ccccc1OC`, the inhibition was 7.93%.

Turning to `COc1cc(NS(=O)(=O)c2ccc(NC(=O)NC3CCCCC3)cc2)nc(OC)n1`, the inhibition was -5.16%.

Turning to `Cc1cccc(C(=O)N2CCC(=O)N(C(COCc3cccc(Cl)c3)Cc3ccccc3)CC2)c1` (stereo unspecified), the inhibition is -0.5%.

For `O=C(CCN1C(=O)C2CCCCC2C1=O)Nc1nc(-c2ccccc2)cs1` (stereo unspecified), the inhibition was 6.05%.

For the compound `O=C(CCN1C(=O)C2CCCCC2C1=O)Nc1ccc(F)c(F)c1F` (stereo unspecified), the inhibition was -4.84%.

Consider `CCOC(=O)C1(CC2CCCCO2)CCN(C(=O)NCc2ccccc2)CC1` (stereo unspecified), for which the inhibition is 4.64%.

As to `COc1ccc(-c2cc(C(F)(F)F)nc(N3CCOCC3)n2)cc1`, the inhibition is -0.92%.

As for `Nc1c(Cl)nc(-c2ccccc2)nc1Cl`, the inhibition was 0.39%.

On to `c1ccc(-c2cnc(-c3ccccc3)nc2)cc1`, for which the inhibition was -5.94%.

Regarding `O=C(CCN1C(=O)C2C3C=CC(C3)C2C1=O)Nc1nccs1` (stereo unspecified), the inhibition was -5.43%.

As for `O=C1CNC(=S)N1CCc1ccc(Cl)cc1`, the inhibition was -6.23%.

Consider `CCc1ccccc1NC(=O)CN(C)C(=O)CSc1nn(-c2ccc(F)cc2)c(=S)s1`, for which the inhibition is -11.2%.

`COc1ccc(-c2nc(C(F)(F)F)c(OC)o2)cc1OC`: the inhibition is -0.95%.

Regarding `O=C(Nc1ccc(F)cc1)N1CCN(C/C=C/c2ccccc2)CC1`, the inhibition was -13%.

Take `O=C(C1CCN(Cc2ccc(F)cc2)CC1)N1CCN(C/C=C/c2ccccc2)CC1`: the inhibition is 5.92%.

Turning to `COCCNC(=O)CN(C)S(=O)(=O)c1ccc(Br)cc1`, the inhibition is -4.89%.

For `CCc1cc(C(=O)c2ccc(C)cc2)c(NC(=O)CCl)s1`, the inhibition was 76.6%.

Take `Cc1cc(C(=O)c2ccc(Cl)cc2)c(NC(=O)CCl)s1`: the inhibition is 73.2%.

As for `COc1ccc(-c2nnc(SCC(=O)N3CCCC3)o2)cc1OC`, the inhibition is -0.93%.

With `COc1ccc(-c2nnc(SCC(=O)N3CCCCC3)o2)cc1OC`, the inhibition is 5%.

Regarding `COc1cc(-c2nnc(SCC(=O)c3ccc(C)cc3)o2)cc(OC)c1OC`, the inhibition was 2.03%.

With `COc1ccc(OC)c(C(=O)CSc2nnc(-c3ccc(OC)c(OC)c3)o2)c1`, the inhibition is -6.09%.

Consider `COc1ccc(-c2nnc(SCC(=O)N3CCOCC3)o2)cc1OC`, for which the inhibition was -5.9%.

Take `O=C(CSc1nnc(-c2cccnc2)o1)OC1CCCCC1`: the inhibition was -4.83%.

As to `O=C(CSc1nnc(-c2cccs2)o1)OCc1ccccc1`, the inhibition is -0.9%.

As for `O=C(CSc1nnc(-c2cccs2)o1)N1CCCCC1`, the inhibition is 1.5%.

For orientation: inhibition means the drop in the measured response relative to a control, in per cent.
